Compound activity deposited in PubChem by The Scripps Research Institute Molecular Screening Center.
DAX1 inh-1: inhibitors of human orphan nuclear receptor DAX1 (NR0B1); P51843; HEK293 Gal4-DAX1 luciferase reporter, luminescence; inhibition, % at 6.75 µM; 340,000 compounds, 0.99% hits; AID 504766;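 active = inhibition above the mean over all tested compounds plus 3 SD, cut at about 4.2% in these data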;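 note: 0% = DAX1-transfected cells with DMSO and 100% = empty-vector control cells with DMSO; inhibition shows as a rise in luminescence from relieved DAX1 repression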
Target sequence (P51843 207-470 limits assumed): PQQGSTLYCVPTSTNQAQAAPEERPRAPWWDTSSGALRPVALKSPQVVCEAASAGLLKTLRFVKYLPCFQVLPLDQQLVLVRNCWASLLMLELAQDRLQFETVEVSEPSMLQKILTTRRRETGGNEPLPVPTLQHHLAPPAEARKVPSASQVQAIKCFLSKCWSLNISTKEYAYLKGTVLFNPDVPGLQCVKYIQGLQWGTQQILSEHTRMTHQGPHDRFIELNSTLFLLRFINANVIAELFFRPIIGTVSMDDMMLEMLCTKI
hgDAF12 agonist: hgDAF-12 agonism, primary luciferase screen | HEK293 GAL4-hgDAF12 UAS-luciferase reporter, agonist luminescence; normalized to butyrate control | activation, % at 6.8 µM | 370,000 compounds, 1.8% hits;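 active = activation above a cutoff set at the mean of all screened compounds plus 3 SD, cut at about 10% in these data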;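 note: 0% = DMSO wells and 100% = sodium butyrate wells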
SMARCA2 act: SMARCA2 function activation, primary screen. 370,000 compounds, 1% hits. activation, % at 9.1 µM. MG213 cells, MMTV-luciferase reporter, dexamethasone, overnight; in the data active = activation above about 7.8%;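 note: 0% = vehicle wells and 100% = reference activator wells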
ssDAF-12 act: activators of S. stercoralis DAF-12 nuclear receptor; 370,000 compounds, 1% hits; HEK293 ssDAF-12/GRIP1 lit1-tk-luc reporter, luminescence; % of 3 µM dafachronic acid response; AID 652126; activation, % at 6.8 µM;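 active = activation above the mean over all tested compounds plus 3 SD, cut at about 0.9% in these data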;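 note: 0% = DMSO-only wells and 100% = 3 µM delta7-dafachronic acid wells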
hcDAF-12 act: activators of H. contortus DAF-12 nuclear receptor | HEK293 hcDAF-12 lit1-tk-luc reporter, luminescence; 0% DMSO, 100% Δ7-dafachronic acid | activation, % at 6.8 µM | 370,000 compounds, 1.4% hits | AID 652067;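 active = activation above the mean of all tested compounds plus 3 SD, cut at about 5.5% in these data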;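 note: 100% = response to 3 µM Δ7-dafachronic acid high control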
DAX1 inh-2: inhibitors of DAX1 repression of SF-1 activated StAR promoter. 370,000 compounds, 1.1% hits. inhibition, % at 6.8 µM. HEK293T StAR-luciferase reporter, SF-1/DAX-1 repression relief;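 active = inhibition above the mean over all tested compounds plus 3 SD, cut at about 3.6% in these data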;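 note: 0% = DAX-1 cells with DMSO and 100% = cells lacking DAX-1 with DMSO; higher inhibition means more luminescence from relief of DAX-1 repression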
Starred values were filed as active, the others as inactive; . = not tested or not shown. Sampled rows, rich in hits. Any-hit rate of the full collection: about 4.8%.

SMILES	DAX1 inh-1	hgDAF12 agonist	SMARCA2 act	ssDAF-12 act	hcDAF-12 act	DAX1 inh-2
Cc1cc(=O)[nH]c(SCc2ccccc2)n1	0	-2	0	-1	1	0
O=S(=O)(c1ccc(Cl)cc1)N1CCN(Cc2cccnc2)CC1	0	0	-2	-1	1	0
O=C(CN1C(=O)C2CC=CCC2C1=O)Nc1nc2ccccc2[nH]1 (centres undefined)	5.4*	2	-1	0	1	0
Cc1c(NC(=O)c2ccc(NS(=O)(=O)c3ccc(F)c(F)c3)cc2)c(=O)n(-c2ccccc2)n1C	0	1	-1	-1	-1	3.7*
O=C1C=C(C2OC(CO)C(O)C2O)C(=O)N1 (centres undefined)	5.9*	-1	5	-1	-1	1
Cc1ccnc(NC(=O)c2cc3ccccc3oc2=O)c1	3	11*	5	0	2	3
Cc1cc(C)n(-c2cc(C(C)(C)C)nc3c(-c4ccccc4)cnn23)n1	5.2*	11*	4	0	3	3
Cc1ccc2nc(NCc3ccccc3)[nH]c2c1	1	11*	3	0	4	0
COc1ccc2c(c1)[C@@]1(NCCc3c1[nH]c1ccc(OC)cc31)C(=O)N2C	.	-2	-3	0	2	2
Cc1noc(NS(=O)(=O)c2ccc(N/C=C\C(=O)c3ccc(Br)cc3)cc2)c1C	2	2	1	0	1	1
S=C1NCCOCCNC(=S)NCCOCCOCCN1	0	-4	5	-1	-2	0
COc1cccc(-c2nnc3sc(-c4ccccn4)nn23)c1	0	1	2	-2	-1	-1
CCCOc1ccc(-c2c(C(=O)N/N=C/c3ccccc3)nnn2-c2nonc2N)cc1	3	-1	-5	2.4*	0	0
Cc1nc(C)n(CC(=O)N2CCCC(C(=O)c3cccc4ccccc34)C2)n1 (centres undefined)	0	11*	5	0	1	2
C=CCNC(=O)Nc1cc(Cl)ccc1OC	1	1	0	-2	0	0
COc1ccc(OCCc2nnc(N)s2)cc1	-2	1	-2	-1	0	1
COc1ccc2c(=O)c3c(=O)n(CCc4ccccc4)c(C(C)C)nc3oc2c1	4.7*	0	-2	-1	1	0
CC(=O)Nc1cccc(NC(=O)C(=O)c2cn(CC(=O)N3CCCC3)c3ccccc23)c1	0	5	-3	1.2*	6.0*	2
N/C(=N\OC(=O)c1cc(Cl)ccc1Cl)c1cccnc1	0	2	-1	1	6.3*	0
COc1ccc2ccccc2c1CN1CCN(C)CC1	4.7*	-2	-4	0	-1	0
COc1cccc(N2CCN(C(=O)c3ccc4nc(N5CCC(C)CC5)sc4c3)CC2)c1	.	12*	1	-1	1	1
O=C(O)c1cc2c(ccc3ccccc32)o1	-1	4	-1	-1	1	0
CN1N=C2c3ccccc3CCC2C1c1ccc(F)cc1 (centres undefined)	.	2	3	0	5	0
COc1ccc(CCn2nnnc2C(c2ccc(C)cc2)N2CCN(C)CC2)cc1OC (centres undefined)	0	0	-1	-1	0	0
Cc1cc2ncn(CC(O)COc3cccc(C(=O)O)c3)c2cc1C (centres undefined)	0	2	0	-1	-1	1
SMILES	DAX1 inh-1	hgDAF12 agonist	SMARCA2 act	ssDAF-12 act	hcDAF-12 act	DAX1 inh-2
CC(=O)Nc1ccc(-c2ccc3nnc(C)n3n2)cc1	5.1*	-3	-3	-2	1	0
O=C(Cn1c(NCCCO)nc2ccccc21)c1ccc(F)cc1	0	0	0	0	0	0
Cc1ccc(-c2cc(C(=O)NN=Cc3cccc4ccccc34)[nH]n2)cc1C	.	12*	-5	-1	0	-2
O=C(O)CN(c1ccccn1)S(=O)(=O)c1ccc(Cl)cc1	0	-3	4	-1	-1	1
Cc1ccc(/C=N/Nc2nc3ccccc3[nH]2)s1	0	10	3	1	6.1*	3
CC(C)CC[n+]1ccn(-c2nc3ccccc3nc2[N-]S(=O)(=O)c2ccc(Cl)cc2)c1	5.3*	0	-4	-2	-1	1
C(=N\Nc1nc(N2CCCCC2)nc(N2CCCCC2)n1)/c1c[nH]c2ccccc12	-1	2	2	1.1*	4	-1
CC(=O)N/N=C(\C)CC(=O)Nc1ccc2c(c1)OCCO2	0	0	3	-1	0	-1
Cc1ccc(NC(=O)c2noc3c2CCCCC3)cc1C	4	9	1	0	4	4.0*
O=C(COc1ccccc1)NCC(=O)N/N=C/c1ccccc1	0	-1	-1	-1	-1	0
CCOC(=O)C1(Cc2ccccc2)CCCN(C(=O)COc2ccccc2OC)C1 (centres undefined)	4.3*	8	7	0	1	3
COc1ccc(S(N)(=O)=O)cc1C(=O)OCCCOC(=O)c1cc(S(N)(=O)=O)ccc1OC	1	1	-4	-1	1	-1
Cc1nn(C)c(C)c1NC(=O)COc1ccc(Cl)cc1	-2	-4	-3	-2	-2	-4
Cc1cccnc1NC(=S)NC(=O)/C=C/c1ccco1	2	5	4	0	1	1
O=C(NCc1ccccc1F)c1cccc(S(=O)(=O)N2CCCCCC2)c1	0	0	-3	-1	0	-1
Cc1ccc(N2C(=O)CCSC23C(=O)Nc2ccccc23)cc1 (centres undefined)	-1	3	0	0	0	0
Cc1ccc(C(=O)NNC(=S)NCC2CCCO2)cc1[N+](=O)[O-] (centres undefined)	0	0	0	-1	0	2
COc1ccc([C@H]2C=C3CN(C(=O)OC(C)(C)C)S(=O)(=O)[C@H]3C[C@H]2OC(=O)c2ccc(C(F)(F)F)cc2)cc1	2	0	-1	0	5.7*	1
Cc1ccnc(N2C(=O)CSC2c2ccc(Cl)cc2)c1 (centres undefined)	1	0	0	-2	-3	-1
Cc1cccc(C2c3[nH]c4ccccc4c3CCN2Cc2ccc(C)s2)n1 (centres undefined)	0	4	0	1.0*	6.4*	0
COc1cc2c(cc1NC(=O)C(C)OC(=O)/C=C/c1ccc(OC(F)F)cc1)oc1ccccc12 (centres undefined)	2	9	4	0	8.2*	0
O=C(CCc1nc2ccccc2c(=O)[nH]1)N1CCCc2ccccc21	0	2	0	1.3*	5.6*	2
Cc1nc(-c2ccc(S(=O)(=O)Oc3ccc(Cl)cc3Cl)s2)cs1	0	-2	-5	-1	0	-1
COCCN(C(=O)CSc1nc2ccccc2s1)c1c(N)n(Cc2ccccc2)c(=O)[nH]c1=O	3	1	0	0	6.5*	1
